# Experimental data published in the supplement of paper PMC8007513.
# Structures can show the parent of a compound that is named as a salt. ± gives the standard error. Among all 1,300 compounds or so, about 75 (6%) showed an effect of 50% or more. What follows is part of a selection rich in strong results, with near analogues and random picks from the rest.
# Test system: Trichoderma virens ATCC 9645
# Assay: growth yield (OD600) relative to untreated control; higher = less growth inhibition
# Conditions: compound concentration: 100 uM
# Summary of the method: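 For each 96-well plate, 100 μl aliquots were prepared with Trichoderma virens ATCC 9645 spores suspended at 15,000 spores ml^−1 in potato dextrose broth. The spores had been harvested from potato dextrose agar plates after 7 days. Library compounds were present at 100 μM final, some wells also receiving a biocide at 200 ng ml^−1, and plates were grown at 30 °C with OD600 read on a BioTek EL800 at 40 h and 72 h. Reported growth, relative to the control lacking both agents, is the mean of duplicate screens.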
SMILES,growth yield (40 h) [%],growth yield (72 h) [%]
CCCCNc1c(C(=O)OCC)c(C)nc2c1cnn2CC [Tracazolate hydrochloride],38.1 ± 16,60.5 ± 13
COCCOC(=O)C1=C(C)NC(C)=C(C(=O)OC(C)C)C1c1cccc([N+](=O)[O-])c1 (stereo not drawn) [Nimodipine],95.3 ± 7.3,97.7 ± 9
C#CCN(C)Cc1ccccc1 [Pargyline hydrochloride],105 ± 2.1,107 ± 2.9
O=C(O)COC(=O)Cc1ccccc1Nc1c(Cl)cccc1Cl [Aceclofenac],94.2 ± 2.1,95.02 ± 0.42
CN(Cc1ccc(C(C)(C)C)cc1)Cc1cccc2ccccc12 [Butenafine Hydrochloride],2.06 ± 1.4,1.99 ± 1.1
O=C(O)Cc1sc(-c2ccccc2)nc1-c1ccc(Cl)cc1 [Fentiazac],63.1 ± 4.3,88.8 ± 4.9
O=c1[nH]c(=O)n([C@H]2C[C@H](O)[C@@H](CO)O2)cc1I [Idoxuridine],102 ± 3.8,99.4 ± 3.1
CCOC(=O)c1ccc(OC(=O)CCCCCNC(=N)N)cc1 [Gabexate mesilate],76.6 ± 4.5,76 ± 3.7
CCN1CCC[C@H]1CNC(=O)c1c(OC)ccc(Br)c1OC [Remoxipride Hydrochloride],101 ± 1.9,101.8 ± 0.94
Cc1ncc([N+](=O)[O-])n1CC(O)CCl (stereo not drawn) [Ornidazole],99.8 ± 2.9,103 ± 2.3
OC(CNCC(O)C1CCc2cc(F)ccc2O1)C1CCc2cc(F)ccc2O1 (stereo not drawn) [Nebivolol hydrochloride],95 ± 16,114 ± 14
CC(=O)N(CC(C)C(=O)O)c1c(I)cc(I)c(N)c1I (stereo not drawn) [Iocetamic acid],107 ± 1.6,104 ± 1.1
O=C(NCCN1CCOCC1)c1ccc(Cl)cc1 [Moclobemide],102 ± 2.1,106 ± 2
C=CCN1CCCC1CNC(=O)c1cc2nn[nH]c2cc1OC (stereo not drawn) [Alizapride hydrochloride],108 ± 4.3,109 ± 2.7
Clc1ccc2c(c1)CCc1cccnc1C2=C1CCNCC1 [Desloratadine],106 ± 6.8,105 ± 4.8
CO[C@H]1C[C@H](O[C@H]2[C@H](C)[C@@H](O[C@@H]3O[C@H](C)C[C@H](N(C)C)[C@H]3OC(C)=O)[C@@H](C)C[C@@]3(CO3)C(=O)[C@H](C)[C@@H](OC(C)=O)[C@@H](C)[C@@H](C)OC(=O)[C@@H]2C)O[C@@H](C)[C@@H]1OC(C)=O [Troleandomycin],100.5 ± 0.79,98.4 ± 1.3
Cc1cccc(N(C)C(=S)Oc2ccc3ccccc3c2)c1 [Tolnaftate],0,0
CCCCC(C)(O)C/C=C/[C@H]1[C@H](O)CC(=O)[C@@H]1CCCCCCC(=O)OC (mixture of isomers) [Misoprostol],105 ± 1.3,109 ± 4.1
CC(C)NC[C@H](O)COc1ccc(CC(N)=O)cc1 [(S)-(-)-Atenolol],100 ± 1.6,101 ± 1.5
"O=C1c2cccc(O)c2C(=O)c2c(O)cccc21 [1,8-Dihydroxyanthraquinone]",85.8 ± 11,87.2 ± 8.7
CCN(CC)CCN[C@@H](C(=O)OCCC(C)C)c1ccccc1 [Camylofine chlorhydrate],104 ± 1.8,102 ± 1.5
COc1cc(N)c(Cl)cc1C(=O)NC1CCN(CCCOc2ccc(F)cc2)CC1OC (stereo not drawn) [Cisapride],108,109

SMILES,growth yield (40 h) [%],growth yield (72 h) [%]
Oc1c(Cl)cc(Cl)c2cccnc12 [Chloroxine],1.27 ± 0.32,1.36 ± 0.32
COc1ccc(C(=O)NCc2ccc(OCCN(C)C)cc2)cc1OC [Itopride],105 ± 5.7,105 ± 3.7
CN(CCOc1ccc(NS(C)(=O)=O)cc1)CCc1ccc(NS(C)(=O)=O)cc1 [Dofetilide],100 ± 5.9,98.7 ± 4.3
Nc1nc(=O)c2c([nH]1)NC[C@@H](CNc1ccc(C(=O)N[C@@H](CCC(=O)O)C(=O)O)cc1)N2C=O [Folinic acid calcium salt],99.8 ± 2.5,92 ± 4.1
CCOc1ccccc1OCC1CNCCO1 (stereo not drawn) [Viloxazine hydrochloride],99.6 ± 1.8,96.4 ± 1.4
CC[C@H](C)C(=O)O[C@H]1C[C@@H](C)C=C2C=C[C@H](C)[C@H](CC[C@@H]3C[C@@H](O)CC(=O)O3)[C@H]21 [Lovastatin],94.8 ± 5.2,94.5 ± 3.2
CC(C)NC(=N)NC(=N)Nc1ccc(Cl)cc1 [Proguanil hydrochloride],110 ± 13,109 ± 9
CCC(=O)OCC(=O)[C@@]1(OC(=O)CC)[C@H](C)C[C@H]2[C@H]3[C@H]([C@@H](O)C[C@@]21C)[C@@]1(C)C=CC(=O)C=C1C[C@H]3Cl [Alclometasone dipropionate],101 ± 4,97.7 ± 1.7
CCC(C)(C)c1ccc(CC(C)CN2C[C@@H](C)O[C@@H](C)C2)cc1 (stereo partly drawn) [Amorolfine hydrochloride],4.45 ± 0.32,2.94 ± 0.21
COC(=O)C1=C(C)NC(C)=C(C(=O)OC)C1c1ccccc1[N+](=O)[O-] [Nifedipine],44.2 ± 1.3,53.1 ± 1.1
O=C1c2c(O)ccc(O)c2C(=O)c2c(NCCNCCO)ccc(NCCNCCO)c21 [Mitoxantrone dihydrochloride],2.86 ± 2.9,0.21 ± 0.21
CCCCNc1ccc(C(=O)OCCOCCOCCOCCOCCOCCOCCOCCOCCOC)cc1 [Benzonatate],92.1 ± 2.5,89.1 ± 2.1
COC(=O)CCc1ccc(OCC(O)CNC(C)C)cc1 (stereo not drawn) [Esmolol hydrochloride],105 ± 4.6,100 ± 1.5
c1ccc(-c2ccc(C(c3ccccc3)n3ccnc3)cc2)cc1 (stereo not drawn) [Bifonazole],2.86 ± 1.9,1.99 ± 0.94
Nc1ncn(C2OC(CO)C(O)C2O)c(=O)n1 (stereo not drawn) [Azacytidine-5],89.4 ± 5.9,88.4 ± 4.3
Cc1cc(=O)oc2cc(O)ccc12 [Hymecromone],101 ± 0.32,97.01 ± 0.94
Nc1ccccc1S(N)(=O)=O [2-Aminobenzenesulfonamide],93.7 ± 1.6,94.39 ± 0.63
CCCCc1ncc(/C=C(\Cc2cccs2)C(=O)O)n1Cc1ccc(C(=O)O)cc1 [Eprosartan mesylate],98.3 ± 5.6,94.08 ± 0.94
CCOC(=O)[C@H](CCc1ccccc1)N[C@@H](C)C(=O)N1Cc2ccccc2C[C@H]1C(=O)O [Quinapril hydrochloride],98.8 ± 3.8,98.1 ± 1.1
CCCCOc1cc(C(=O)OCCN(CC)CC)ccc1N [Benoxinate hydrochloride],103 ± 3,103 ± 1.1
O=C1OCCN1/N=C/c1ccc([N+](=O)[O-])o1 [Furazolidone],84.3 ± 7.2,87.7 ± 5.9
"CCN(CC)CCOc1ccc(C(=C(Cl)c2ccccc2)c2ccccc2)cc1 [Clomiphene citrate (Z,E)]",1.75 ± 1.1,2.2 ± 0.1

SMILES,growth yield (40 h) [%],growth yield (72 h) [%]
O=C(Cn1ccnc1[N+](=O)[O-])NCCO [Etanidazole],101 ± 2.2,98 ± 1.9
CCCCCOC(=O)Nc1nc(=O)n([C@@H]2O[C@H](C)[C@@H](O)[C@H]2O)cc1F [Capecitabine],105.2 ± 0.64,103.2 ± 0.84
CC(C)NC[C@@H](O)COc1ccc(CC(N)=O)cc1 [(R)-(+)-Atenolol],102 ± 4,97.8 ± 1.8
NC(Cc1cc(I)c(Oc2cc(I)c(O)c(I)c2)c(I)c1)C(=O)O (stereo not drawn) [Thyroxine (L)],98 ± 2.1,94.5 ± 3.9
COc1cc(C(=O)NCc2ccc(OCCN(C)C)cc2)cc(OC)c1OC [Trimethobenzamide hydrochloride],103 ± 2.4,97.75 ± 0.21
CC(C(=O)O)c1ccc2c(c1)[nH]c1ccc(Cl)cc12 (stereo not drawn) [Carprofen],40.7 ± 15,88.9 ± 8
CO[C@@H]1[C@@H](OC(N)=O)[C@@H](O)[C@H](Oc2ccc3c(O)c(NC(=O)c4ccc(O)c(CC=C(C)C)c4)c(=O)oc3c2C)OC1(C)C [Novobiocin sodium salt],92 ± 1.8,115 ± 4.7
CCCCc1oc2ccc(NS(C)(=O)=O)cc2c1C(=O)c1ccc(OCCCN(CCCC)CCCC)cc1 [Dronedarone hydrochloride],6.19 ± 1.8,1.99 ± 0.52
CC1(C)O[C@@H]2C[C@H]3[C@@H]4CCC5=CC(=O)C=C[C@]5(C)[C@H]4[C@@H](O)C[C@]3(C)[C@]2(C(=O)CO)O1 [Desonide],109 ± 11,98.7 ± 6.6
CCCCOC(=O)c1ccc(N)cc1 [Butamben],66.9 ± 1.8,73 ± 2.5
C#C[C@]1(O)CC[C@H]2[C@@H]3[C@H](C)CC4=C(CCC(=O)C4)[C@H]3CC[C@@]21C [Tibolone],88.31 ± 0.64,90.72 ± 0.1
CN(C)[C@@H]1C(O)=C(C(N)=O)C(=O)[C@@]2(O)C(O)=C3C(=O)c4c(O)ccc(Cl)c4[C@@](C)(O)[C@H]3C[C@@H]12 [Chlortetracycline hydrochloride],90.54 ± 0.32,90.93 ± 0.32
CC(C(=O)O)c1ccc(-c2ccccc2)c(F)c1 (stereo not drawn) [Flurbiprofen],72.9 ± 3,86.5 ± 3.9
CCCCc1oc2ccccc2c1C(=O)c1cc(I)c(OCCN(CC)CC)c(I)c1 [Amiodarone hydrochloride],3.18,2.94
Cc1onc(-c2ccccc2)c1-c1ccc(S(N)(=O)=O)cc1 [Valdecoxib],107 ± 11,104 ± 8.3
CNCC[C@@H](Oc1cccc2ccccc12)c1cccs1 [(R)-Duloxetine hydrochloride],99.1 ± 2.9,107 ± 3.1
OCCN1CCN(CCCN2c3ccccc3C=Cc3ccccc32)CC1 [Opipramol dihydrochloride],91.3 ± 1.1,98.1 ± 1.4
OC(Cn1cncn1)(Cn1cncn1)c1ccc(F)cc1F [Fluconazole],55.1 ± 1.8,61.14 ± 0.52
CC(C)(C)NC[C@H](O)COc1ccccc1C1CCCC1 [Penbutolol sulfate],109 ± 6.2,110 ± 5.1
CC(COc1ccccc1)NC(C)C(O)c1ccc(O)cc1 (stereo not drawn) [Isoxsuprine hydrochloride],101 ± 1.1,98.6 ± 2.3
